This note sets out measurements from PubChem BioAssay (NCATS).

SMILES strings stand for the structures. Results filed as inconclusive are left out. Entries that show only a call come without a potency. Calls of active or inactive are those of the source. Calls come from the whole dose curve; as a rule, active = well fitted curve in the direction sought with a large enough effect; inconclusive = small, poorly fitted or top-dose-only effect, or another doubt; inactive = no such curve, though single readings can be large; an effect the other way counts as inactive or inconclusive.
Potency is the fitted concentration of half-maximal effect.

Cytochrome P450 3A7 (Homo sapiens), sequence (P24462 whole entry, looked up): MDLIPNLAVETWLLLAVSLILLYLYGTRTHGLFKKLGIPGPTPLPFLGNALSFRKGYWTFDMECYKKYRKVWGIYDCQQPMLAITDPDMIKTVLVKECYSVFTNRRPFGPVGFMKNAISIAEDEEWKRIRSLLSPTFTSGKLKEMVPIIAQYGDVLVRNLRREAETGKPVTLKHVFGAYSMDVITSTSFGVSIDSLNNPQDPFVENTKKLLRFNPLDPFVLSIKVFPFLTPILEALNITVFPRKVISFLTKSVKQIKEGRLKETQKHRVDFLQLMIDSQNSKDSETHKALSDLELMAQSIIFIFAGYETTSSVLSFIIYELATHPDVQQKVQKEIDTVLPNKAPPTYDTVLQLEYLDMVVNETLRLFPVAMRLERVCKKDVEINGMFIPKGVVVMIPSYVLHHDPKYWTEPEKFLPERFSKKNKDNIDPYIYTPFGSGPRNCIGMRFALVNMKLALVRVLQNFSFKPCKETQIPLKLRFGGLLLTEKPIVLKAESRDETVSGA

The target in one test is Cytochrome P450 3A7 (Homo sapiens) (UniProt P24462). Nature of the test: Cytochrome P450 family 3 subfamily A member 7 (CYP3A7) small molecule antagonists: luciferase biochemical qHTS assay (AID 1963596). Note: nearly all actives have a fitted effect of over 40% in size. Conditions: P450-Glo CYP3A7 enzyme luminescence, 1 h; series mostly up to 57.4 µM. The gist of the method:
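Luminescence from luciferin released by CYP3A7 from a proluciferin substrate, read 20 min after detection reagent. Compound and enzyme-substrate mix sat 10 min before NADPH regeneration solution; reaction ran 1 h at room temperature.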
For the compound `CCCCCCC(=O)CCCCCC/C=C/C[C@@H](O)[C@H](O)[C@@](N)(CO)C(=O)O`, the Potency entry is “inactive”.
For the compound `[N-]=[N+]=CC(=O)OC[C@H](N)C(=O)O`, the Potency entry was “inactive”.
`C[C@H](NC(=O)Cc1cc(F)cc(F)c1)C(=O)N[C@@H]1N=C(c2ccccc2)c2ccccc2N(C)C1=O`: the Potency entry is “inactive”.
On the same count and under the same terms, for `CC(C)(C)NCC(O)c1cc(Cl)c(N)c(Cl)c1` (stereo unspecified) the value was “inactive”.
The same measure, in the same setting: then `CCCCn1cc(C(=O)c2cccc3ccccc23)c2ccccc21`, with “inactive”; and `C1CCC(NC2CCCCC2)CC1`, with “inactive”; and `COC(=O)C(Cl)C(=O)OC`, with “inactive”.
Same read-out and setting: for `CCCC(C)(COC(N)=O)COC(=O)NC(C)C` (stereo unspecified) the value was “inactive”; for `OCCCCC#Cc1cncc(OC[C@@H]2CCN2)c1`, “inactive”.
For the compound `CCc1ccc(C2CCNCC2)cc1`, the Potency result was “inactive”.
Same read-out and setting: for `COc1ccc(C(CN(C)C)C2(O)CCCCC2)cc1` (stereo unspecified) the value was “inactive”; for `CC(=O)NC1CCSC1=O` (stereo unspecified), “inactive”; for `Oc1ccc(Cl)cc1`, “inactive”.
On the same count and under the same terms, then `C[C@@H](C1CC[C@@]2(O)C3=CC(=O)[C@@H]4C[C@@H](O)[C@@H](O)C[C@]4(C)[C@H]3CC[C@]12C)[C@H](O)CCC(C)(C)O` (stereo partly specified), with “inactive”; and `Oc1ccc2c3c1O[C@H]1[C@@H](O)C=C[C@H]4[C@@H](C2)NCC[C@@]341`, with “inactive”.
Regarding `CC(CC(C(N)=O)(c1ccccc1)c1ccccc1)N(C)C` (stereo unspecified), the Potency result was “inactive”.
Still for that read-out and setting: for `O=C1CN=C(c2cccc(Br)c2)c2oc3ccccc3c2N1` the value was “inactive”; for `Sc1ccccc1Cl`, “inactive”; for `c1cncc(OC[C@@H]2CCN2)c1`, “inactive”.
For `O=[N+]([O-])/N=C1\NCCN1Cc1ccc(Cl)nc1`, the Potency result was “inactive”.
On to `C#CC(O)(C=CCl)CC` (stereo unspecified), for which the Potency entry is “inactive”.
For the compound `O=C(Oc1ccc([N+](=O)[O-])cc1)N1CCN(Cc2cccc(Oc3ccccc3)c2)CC1`, the Potency entry was “inactive”.
On to `C[C@H]1[C@@H]2Cc3ccc(O)cc3[C@@]1(C)CCN2C`, for which the Potency result was “inactive”.
Still for that read-out and setting: then `c1ccc2c(c1)sc1ccccc12`, with “inactive”; and `Oc1c(Br)cc(Br)cc1Br`, with “inactive”.
As to `C#CCN(C)[C@H](C)Cc1ccccc1`, the Potency entry was “inactive”.
`CN(C)[C@@H]1C(=O)C(C(N)=O)=C(O)[C@@]2(O)C(=O)C3=C(O)c4c(O)cccc4[C@@](C)(O)[C@H]3[C@H](O)[C@@H]12`: the Potency result is “inactive”.
For `CCC1(CC)C(=O)NC(=O)NC1=O`, the Potency result is “inactive”.
The same measure, in the same setting: then `CN(C(=O)Cc1ccccc1)C(CN1CCCC1)c1ccccc1` (stereo unspecified), with “inactive”; and `C[C@@H]1CN(C2CCC(C#N)(c3ccc(F)cc3)CC2)CC[C@]1(C(=O)O)c1ccccc1` (stereo partly specified), with “inactive”; and `CC(C)C(Br)C(=O)NC(N)=O` (stereo unspecified), with “inactive”.
Same read-out and setting: then `C[C@@H](CN1CCC(n2c(=O)[nH]c3cc(Br)ccc32)CC1)NC(=O)[C@@H]1C[C@H]1c1ccccc1`, with “inactive”; and `C1CN2CCC1CC2`, with “inactive”; and `O=C1c2ccccc2C(=O)c2ccccc21`, with “inactive”.
The same measure, in the same setting: then `CC(C)[C@@H](CN1CC[C@@](C)(c2cccc(O)c2)[C@@H](C)C1)NC(=O)[C@H]1Cc2ccc(O)cc2CN1`, with “inactive”.
Turning to `CN[C@@H](C)[C@H](O)c1ccccc1`, the Potency entry was “inactive”.
Take `C[C@H]1CNCCc2ccc(Cl)cc21`: the Potency result was “inactive”.
As to `CCNc1nc(Cl)nc(NCC)n1`, the Potency result was “inactive”.
As to `Cc1ccc([N+](=O)[O-])[c]2c1[O][Hg]2`, the Potency was 0.617 µM (active).

Test system in a further test: not listed separately
Nature of the test: Viability qHTS for spleen associated tyrosine kinase inhibitor (SYKi) naive MV4-11 cells (AID 1963823). Note: nearly all actives have a fitted effect of over 40% in size. Conditions: MV4-11 AML viability, CellTiter-Glo luminescence, 72 h; series mostly up to 45 µM. The gist of the method: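 Read-out: CellTiter-Glo luminescence. Exposure: 72 hr, 37 C, 5% CO2, 95% humidity. Cells: MV4-11 without SYK inhibitor history, 500/well, qHTS format.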
With `[N-]=[N+]=CC(=O)OC[C@H](N)C(=O)O`, the Potency entry was “inactive”.
On the same count and under the same terms, then `CC(C)(C)NCC(O)c1cc(Cl)c(N)c(Cl)c1` (stereo unspecified), with “inactive”; and `C1CCC(NC2CCCCC2)CC1`, with “inactive”.
Still for that read-out and setting: for `COC(=O)C(Cl)C(=O)OC` the value was “inactive”; for `CCc1ccc(C2CCNCC2)cc1`, “inactive”; for `CC(=O)NC1CCSC1=O` (stereo unspecified), “inactive”.
For `Oc1ccc(Cl)cc1`, the Potency entry is “inactive”.
Same read-out and setting: then `C[C@@H](C1CC[C@@]2(O)C3=CC(=O)[C@@H]4C[C@@H](O)[C@@H](O)C[C@]4(C)[C@H]3CC[C@]12C)[C@H](O)CCC(C)(C)O` (stereo partly specified), with “inactive”; and `Oc1ccc2c3c1O[C@H]1[C@@H](O)C=C[C@H]4[C@@H](C2)NCC[C@@]341`, with “inactive”; and `CC(CC(C(N)=O)(c1ccccc1)c1ccccc1)N(C)C` (stereo unspecified), with “inactive”.
Consider `C#CC(O)(C=CCl)CC` (stereo unspecified), for which the Potency entry was “inactive”.
The same measure, in the same setting: then `O=C(Oc1ccc([N+](=O)[O-])cc1)N1CCN(Cc2cccc(Oc3ccccc3)c2)CC1`, with 16.4 µM (active).
As for `C[C@H]1[C@@H]2Cc3ccc(O)cc3[C@@]1(C)CCN2C`, the Potency entry was “inactive”.
Same read-out and setting: for `c1ccc2c(c1)sc1ccccc12` the value was “inactive”.
Still for that read-out and setting: for `Oc1c(Br)cc(Br)cc1Br` the value was “inactive”; for `CN(C)[C@@H]1C(=O)C(C(N)=O)=C(O)[C@@]2(O)C(=O)C3=C(O)c4c(O)cccc4[C@@](C)(O)[C@H]3[C@H](O)[C@@H]12`, “inactive”; for `C[C@@H]1CN(C2CCC(C#N)(c3ccc(F)cc3)CC2)CC[C@]1(C(=O)O)c1ccccc1` (stereo partly specified), “inactive”.
As for `CC(C)C(Br)C(=O)NC(N)=O` (stereo unspecified), the Potency entry is “inactive”.
On the same count and under the same terms, then `C1CN2CCC1CC2`, with “inactive”; and `O=C1c2ccccc2C(=O)c2ccccc21`, with “inactive”.
On the same count and under the same terms, then `CN[C@@H](C)[C@H](O)c1ccccc1`, with “inactive”.
Same read-out and setting: for `CCNc1nc(Cl)nc(NCC)n1` the value was “inactive”; for `Cc1ccc([N+](=O)[O-])[c]2c1[O][Hg]2`, 0.0944 µM (active).

Test system in another test: not listed separately
Nature of the test: Viability qHTS for spleen associated tyrosine kinase inhibitor (SYKi) drug resistant MV4-11 cells (AID 1963824). Note: nearly all actives have a fitted effect of over 35% in size. Conditions: SYKi-resistant MV4-11 viability, CellTiter-Glo, 72 h; series mostly up to 45 µM. In short, it runs like this: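 CellTiter-Glo luminescence, read 10 min after reagent addition, reports viability after a 72 hr compound exposure. Cells are an MV4-11 line made resistant to SYK inhibition, seeded at 500 per well onto compound-containing plates.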
As for `CCCCCCC(=O)CCCCCC/C=C/C[C@@H](O)[C@H](O)[C@@](N)(CO)C(=O)O`, the Potency entry is “inactive”.
`C[C@H](NC(=O)Cc1cc(F)cc(F)c1)C(=O)N[C@@H]1N=C(c2ccccc2)c2ccccc2N(C)C1=O`: the Potency result is “inactive”.
For the compound `CCCCn1cc(C(=O)c2cccc3ccccc23)c2ccccc21`, the Potency was 18.4 µM (active).
Consider `C1CCC(NC2CCCCC2)CC1`, for which the Potency result was “inactive”.
Take `COC(=O)C(Cl)C(=O)OC`: the Potency result is “inactive”.
For the compound `CCCC(C)(COC(N)=O)COC(=O)NC(C)C` (stereo unspecified), the Potency entry was “inactive”.
Still for that read-out and setting: for `OCCCCC#Cc1cncc(OC[C@@H]2CCN2)c1` the value was “inactive”; for `COc1ccc(C(CN(C)C)C2(O)CCCCC2)cc1` (stereo unspecified), “inactive”.
`CC(CC(C(N)=O)(c1ccccc1)c1ccccc1)N(C)C` (stereo unspecified): the Potency entry is “inactive”.
Same read-out and setting: for `O=C1CN=C(c2cccc(Br)c2)c2oc3ccccc3c2N1` the value was 7.31 µM (active).
Still for that read-out and setting: for `Sc1ccccc1Cl` the value was “inactive”; for `c1cncc(OC[C@@H]2CCN2)c1`, “inactive”.
On the same count and under the same terms, then `O=[N+]([O-])/N=C1\NCCN1Cc1ccc(Cl)nc1`, with “inactive”; and `C#CCN(C)[C@H](C)Cc1ccccc1`, with “inactive”.
`CCC1(CC)C(=O)NC(=O)NC1=O`: the Potency entry was “inactive”.
Same read-out and setting: then `CN(C(=O)Cc1ccccc1)C(CN1CCCC1)c1ccccc1` (stereo unspecified), with “inactive”; and `C[C@@H]1CN(C2CCC(C#N)(c3ccc(F)cc3)CC2)CC[C@]1(C(=O)O)c1ccccc1` (stereo partly specified), with “inactive”; and `CC(C)C(Br)C(=O)NC(N)=O` (stereo unspecified), with “inactive”.
The same measure, in the same setting: then `C[C@@H](CN1CCC(n2c(=O)[nH]c3cc(Br)ccc32)CC1)NC(=O)[C@@H]1C[C@H]1c1ccccc1`, with 6.51 µM (active); and `C1CN2CCC1CC2`, with “inactive”.
Same read-out and setting: for `O=C1c2ccccc2C(=O)c2ccccc21` the value was “inactive”.
As for `CC(C)[C@@H](CN1CC[C@@](C)(c2cccc(O)c2)[C@@H](C)C1)NC(=O)[C@H]1Cc2ccc(O)cc2CN1`, the Potency was 16.4 µM (active).
Consider `CN[C@@H](C)[C@H](O)c1ccccc1`, for which the Potency result is “inactive”.
On to `C[C@H]1CNCCc2ccc(Cl)cc21`, for which the Potency result was “inactive”.
